As a reminder, the % Inhibition is the drop in the measured response relative to a control, in per cent.

Data on 42 compounds can be found in article PMC4552634, “A New Set of Chemical Starting Points with Plasmodium falciparum Transmission-Blocking Potential for Antimalarial Drug Discovery” (PLoS ONE, 2015).

Each structure is given as a SMILES string. Among all 13,000 compounds or so, about 3,200 (25%) showed an effect of 50% or more. Some of the results follow.

The assay has as its system P. falciparum stage V gametocytes. Also noted: BacTiter-Glo ATP luminescence viability of purified stage V gametocytes in 384-well plates, per cent inhibition versus DMSO. The settings on record: 48 h, 5 µM; inhibitor.
As for `COC(=O)c1ccc(CCCNCC(O)c2cccc(C(F)(F)F)c2)cc1` (stereo not drawn) [TCMDC-131462], the “% Inhibition” value turned out to be 1.956%.

`N#Cc1ccc(N2CCN(Cc3cccc(-c4ccc(-c5nc6cc(C(F)(F)F)ccc6[nH]5)s4)c3)CC2)nc1.O=C(O)C(F)(F)F` [TCMDC-133114]: the “% Inhibition” value is reported as -37.6%.

Regarding `O=C(CN1CCC2(CCC1=O)CC(=O)c1ccccc1O2)NCCN1CCOCC1` (stereo not drawn) [TCMDC-133148], the “% Inhibition” value was 11.41%.

In the case of `COc1ccc2c(N/N=C/c3ccccc3[N+](=O)[O-])cc(C)nc2c1` [TCMDC-142088], the “% Inhibition” value was -15.58%.

For `COc1cc(-c2nnc(SCC(=O)Nc3cc(C)on3)n2C)cc(OC)c1O` [TCMDC-123652], the “% Inhibition” value was -77.31%.

As for `O=C(N[C@@H](CC1CCCCC1)C(=O)NC1CCCc2ccccc21)c1ccc(O)c(-c2ccc(Cl)c(Cl)c2)c1` (stereo partly drawn) [TCMDC-140869], the “% Inhibition” value is given as 28.8%.

Turning to `COc1ccc2nccc([C@@H](O)CN3CCC(NCc4cc5c(F)ccc(F)c5[nH]4)CC3)c2n1` [TCMDC-140749], the “% Inhibition” value is on record as 33.6%.

Regarding `CCn1ncc(Cl)c1CN(C)S(=O)(=O)c1ccc(Br)cc1` [TCMDC-124902], the “% Inhibition” value was 30.97%.

With `N=C(N)c1ccc(Nc2nc(Nc3ccc(-c4ccccc4)cc3)ncc2[N+](=O)[O-])cc1` [TCMDC-136145], the “% Inhibition” value is listed as 99.81%.

With `OC(CNCc1ccccc1OCc1ccccc1)c1cccc(C(F)(F)F)c1` (stereo not drawn) [TCMDC-140299], the “% Inhibition” value was determined as 10.62%.

On to `CNCCNCc1cccc(-c2cccc(-c3nc4ccc(F)cc4[nH]3)c2)c1` [TCMDC-132840], for which the “% Inhibition” value was determined as 70.05%.

Take `O=C(/C=C/c1cc(C(F)(F)F)ccc1F)NCCCCCN1CCC(c2c[nH]c3ccccc23)CC1` [TCMDC-140010]: the “% Inhibition” value was -22%.

Turning to `O=C(Nc1ccc(OC2CCN(Cc3ccc(F)cc3)C2)c(Cl)c1)c1ccccc1` (stereo not drawn) [TCMDC-133762], the “% Inhibition” value was 42.11%.

Turning to `Cc1ccc2nc(-c3ccccc3)cc(NN=Cc3cccnc3)c2c1` [TCMDC-142053], the “% Inhibition” value is recorded as -1.228%.

Regarding `CCN(CC)CCOc1ccc(N(Cc2ccc(C(C)(C)C)cc2)C(=O)c2ccc(Cc3ccccc3)cc2)cc1OC` [TCMDC-140667], the “% Inhibition” value was 103.5%.

On to `CCc1cc2c3c(N)nc(N)nc3ccc2n1CC` [TCMDC-137851], for which the “% Inhibition” value came out at 94.91%.

In the case of `CCOC(=O)CNC(=O)N(CCN(Cc1ccccc1)C(=O)NCC(=O)OCC)Cc1ccccc1` [TCMDC-138999], the “% Inhibition” value was 6.745%.

For `CCCc1cc(OC)c(CC2c3cccc(O)c3CCN2C)cc1OC` (stereo not drawn) [TCMDC-137435], the “% Inhibition” value was 12.33%.

As for `O=C(C=Cc1ccc(Cl)c(Cl)c1)NCCCCCN1CCC(CCCNS(=O)(=O)c2ccc(F)cc2)CC1` [TCMDC-139589], the “% Inhibition” value is reported as 110.7%.

`Cc1ccc(C)c(Cn2ccc3nc(N)nc(N)c32)c1` [TCMDC-137330]: the “% Inhibition” value was 9.396%.

In the case of `O=C(NC1CCCC1)c1ccc(N2CCC(NCc3cccc(C(F)(F)F)c3)CC2)cc1` [TCMDC-124644], the “% Inhibition” value turned out to be -9.577%.

Consider `CCCOc1ccccc1-c1nc2[nH]c3c(c2c(=O)[nH]1)CCN(C)C3` [TCMDC-138173], for which the “% Inhibition” value was 5.306%.

In the case of `COC(=O)c1c(C#N)c(OC)cc(O)c1CSC[C@@H](CN1CCCCC1)Nc1nc(-c2ccc([N+](=O)[O-])cc2)cs1` [TCMDC-138652], the “% Inhibition” value is given as -4.34%.

For `COc1ccc(CCN2CCC(Nc3nc4ccccc4n3CCc3ccc(OC)cc3)CC2)cc1` [TCMDC-123918], the “% Inhibition” value was determined as 9.396%.

With `N[C@@H](Cc1ccc(O)cc1)C(=O)NC(c1ccccc1)c1c(O)ccc2ccccc12` (stereo partly drawn) [TCMDC-141232], the “% Inhibition” value amounted to 9.479%.

Consider `Cc1cc(NCCc2ccccc2)nc(/N=C(\N)Nc2ccc(Cl)cc2)n1` [TCMDC-131843], for which the “% Inhibition” value turned out to be 52.3%.

In the case of `O=C(NC1CCN(CC2(c3ccc(Cl)cc3)CCC2)CC1)c1ccn[nH]1` [TCMDC-124830], the “% Inhibition” value is listed as 58.08%.

For `COC(=O)c1cccc(CNCc2ccc(-c3ccc(-c4nc5ccc(F)cc5[nH]4)s3)cc2)c1` [TCMDC-132951], the “% Inhibition” value is -33.43%.

On to `Cc1cc(N2CCCC2)nc(Nc2ccc(NC(=O)C(C)C)cc2)n1` [TCMDC-124970], for which the “% Inhibition” value was -2.67%.

For the compound `Brc1ccc(Nc2nc(NCc3ccccc3)c3ccccc3n2)cc1` [TCMDC-124574], the “% Inhibition” value is 42.06%.

For the compound `O=C(NC1CCC(N2CCC(c3nc4ccccc4s3)CC2)CC1)c1cc2ccccc2[nH]1` (stereo not drawn) [TCMDC-132780], the “% Inhibition” value came out at -77.63%.

On to `CCn1c(-c2nonc2N)nc2c(-c3cccc(NC(=O)Nc4ccc5c(c4)CCC5)c3)ncc(OCCCN)c21` [TCMDC-136191], for which the “% Inhibition” value came out at 95.55%.

As to `COc1ccc(CNc2nccc3ccc(-c4ccc5nccn5c4)cc23)cc1` [TCMDC-133417], the “% Inhibition” value is -35.58%.

As to `O=C(CC1NC(=O)c2ccccc21)Nc1ccc(-c2ccc(-c3nc4ccc(C(F)(F)F)cc4[nH]3)cc2)cc1` (stereo not drawn) [TCMDC-137095], the “% Inhibition” value was 71.74%.

With `COc1c(C2CCN(CCCCNC(=O)c3noc(-c4ccc(C#N)cc4)n3)CC2)ccc2c1CCCC2` [TCMDC-138814], the “% Inhibition” value worked out at 4.753%.

On to `NC1CCCN(Cc2ccc(-c3ccc(-c4nc5ccc(F)cc5[nH]4)s3)cc2)C1` (stereo not drawn) [TCMDC-133856], for which the “% Inhibition” value was found to be 57.48%.

With `CC(C)C1C(O)=C(c2ccc3ccccc3c2)C(=O)N1Cc1ccsc1` (stereo not drawn) [TCMDC-141810], the “% Inhibition” value is recorded as 16.73%.

Turning to `CCN(CCCN1CCCCC1)c1cc(C)nc(Nc2cccc(C(F)(F)F)c2C)n1` [TCMDC-132452], the “% Inhibition” value stood at 62.42%.

In the case of `CCCCCCCc1c2c(C)c(C(=O)OCC)nc-2cc2n1CC(C)=C2C` [TCMDC-124023], the “% Inhibition” value turned out to be 93.66%.

`COc1cc(C=CC(=O)N2CCC3(CC2)CC(=O)c2ccccc2O3)cc(OC)c1OC` [TCMDC-123541]: the “% Inhibition” value was determined as 7.005%.

As for `COCCNCc1ccc(-c2ccc3c(Nc4ccc(Cl)cc4F)ccnc3c2)o1` [TCMDC-138390], the “% Inhibition” value was found to be 17.71%.

On to `CCOc1cc(CNCCCCCCNCc2cc(OCC)c(OCC)c3ccccc23)c2ccccc2c1OCC` [TCMDC-137939], for which the “% Inhibition” value is on record as 106%.
